{"source": "PubChem BioAssay AID588342", "about": "(National Center for Advancing Translational Sciences (NCATS), 2011)", "note": "In all, about 360,000 compounds went through this assay and about 25,000 (6.9%) were called active. Inconclusive results (about 9%) are left out. The entries come from a sample that favours actives as a whole. Unmarked numbers belong to inactive results. The call rests on the fitted dose curve; in most records, active means well fitted inhibition curve with a large enough effect; inconclusive means small, poorly fitted or top-dose-only effect; inactive means flat fitted curve, though single readings scatter. Potency means the concentration at half of the fitted maximal effect."}
{"molecular_target": "Luciferin 4-monooxygenase (Photinus pyralis) (UniProt P08659)", "sequence (P08659 whole entry, looked up)": "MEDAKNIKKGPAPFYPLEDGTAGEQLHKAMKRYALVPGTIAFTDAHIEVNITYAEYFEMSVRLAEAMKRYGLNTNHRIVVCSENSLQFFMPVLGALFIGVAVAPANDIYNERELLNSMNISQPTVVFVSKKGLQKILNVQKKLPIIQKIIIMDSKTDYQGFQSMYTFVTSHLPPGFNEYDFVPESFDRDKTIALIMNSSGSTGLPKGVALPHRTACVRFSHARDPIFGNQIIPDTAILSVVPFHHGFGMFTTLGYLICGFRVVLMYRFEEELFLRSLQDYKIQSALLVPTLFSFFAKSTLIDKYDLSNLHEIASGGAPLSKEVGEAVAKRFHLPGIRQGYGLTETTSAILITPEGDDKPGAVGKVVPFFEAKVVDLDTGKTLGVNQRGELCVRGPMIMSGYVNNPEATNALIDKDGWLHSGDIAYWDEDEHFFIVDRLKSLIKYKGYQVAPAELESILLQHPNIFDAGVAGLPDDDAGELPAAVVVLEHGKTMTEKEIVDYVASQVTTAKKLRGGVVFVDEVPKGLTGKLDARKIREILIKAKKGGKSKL", "assay": "qHTS profiling assay for firefly luciferase inhibitor/activator using purifed enzyme and Km concentrations of substrates (counterscreen for miR-21 project); further: nearly all actives have a fitted effect of over 55% in size;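 on activity change, negative = inhibition: plate controls were vehicle for no effect and reference inhibitor for full effect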", "conditions": "purified FLuc, luminescence inhibition; series mostly up to 57.5 µM; activity change, negative = inhibition: at the top concentration", "method_in_brief": "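Biochemical qHTS of compounds, final roughly 60 µM downward over six points, against 10 nM purified firefly luciferase using Km concentrations of substrates (10 uM D-luciferin, 10 uM ATP) in Tris acetate pH 7.5 buffer; luminescence output.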"}
{"compound": "Cn1c(-c2ccco2)nc2cc3ccccc3cc21", "Potency": "0.12 µM (active)"}
{"compound": "Cc1ccc(S(=O)(=O)NCCC(=O)Nc2ccc(C)c(Cl)c2)cc1C", "activity change, negative = inhibition": "4.43%"}
{"compound": "COc1ccc(F)cc1C(=O)COC(=O)c1n[nH]c(=O)c2ccccc12", "activity change, negative = inhibition": "-1.17%"}
{"compound": "C=CCN(C(=O)Nc1ccc2c(c1)nc(C)n2C)c1ccccc1", "Potency": "15.1 µM (active)"}
{"compound": "CCc1cnc2c(c1SCC(=O)N1CCC(C)CC1)c(=O)n(C)c(=O)n2C", "activity change, negative = inhibition": "0.686%"}
{"compound": "COc1ccc2[nH]cc(CCN3C(=O)c4ccc(C(=O)O)cc4C3=O)c2c1", "Potency": "21.3 µM (active)"}
{"compound": "COc1ccc(OCc2cc(C(=O)NCC3(C)COC3)no2)c(Cl)c1", "Potency": "19 µM (active)"}
{"compound": "COC(=O)c1cc(S(=O)(=O)N2CCN(c3cc(Cl)ccc3C)CC2)c[nH]1", "activity change, negative = inhibition": "-8.69%"}
{"compound": "CCCn1c(N)c(C(=O)CSc2nnc3n2CCCCC3)c(=O)[nH]c1=O", "activity change, negative = inhibition": "3.94%"}
{"compound": "CN(C)S(=O)(=O)c1cccc(NC(=O)COC(=O)C2(c3ccccc3F)CCCC2)c1", "activity change, negative = inhibition": "3.61%"}
{"compound": "Cc1cccnc1CCNC(=O)C1CCC(=O)N(Cc2cccc(F)c2)C1", "note": "(stereo unspecified)", "activity change, negative = inhibition": "1.04%"}
{"compound": "N/C(=N\\OC(=O)c1ccc([N+](=O)[O-])cc1)c1ccccn1", "Potency": "0.601 µM (active)"}
{"compound": "O=S(=O)(c1ccc2nc(N3CCN(c4cccc(Cl)c4)CC3)ccc2c1)N1CCCCC1", "activity change, negative = inhibition": "0.918%"}
{"compound": "O=C(CSc1nnc2c(n1)[nH]c1ccccc12)NC1CCCCC1", "activity change, negative = inhibition": "-1.35%"}
{"compound": "Cc1ccc(Cc2nc(-c3cccc(C)c3)no2)cc1", "Potency": "10.7 µM (active)"}
{"compound": "Cn1ncc(Br)c1C(=O)NCc1cccs1", "activity change, negative = inhibition": "-1.21%"}
{"compound": "COC(=O)c1sc2ncccc2c1-n1c(C)ccc1C", "activity change, negative = inhibition": "-2.23%"}
{"compound": "Cc1cccc(NC(=O)N2CCN(C)c3ncccc32)c1C", "activity change, negative = inhibition": "-3.65%"}
{"compound": "COC(=O)c1ccc(C2C(C(=O)Nc3ccccc3)=C(C)Nc3nc4ccccc4n32)cc1", "note": "(stereo unspecified)", "activity change, negative = inhibition": "1.14%"}
{"compound": "COc1ccc(-c2cc3nc(C)c(CCC(=O)NC(C)CCc4ccco4)c(C)n3n2)c(OC)c1", "note": "(stereo unspecified)", "activity change, negative = inhibition": "1.35%"}
{"compound": "CCc1ccc(CN(Cc2ccco2)C(=O)c2ccccc2Cl)cc1", "activity change, negative = inhibition": "0.23%"}
{"compound": "Cc1ccc(C(=O)Nc2ccc(OCc3cc(=O)n4c(C)csc4n3)cc2)cc1", "activity change, negative = inhibition": "-1.13%"}
{"compound": "Cc1ccc(S(=O)(=O)Nc2nc(N)n(-c3ccccc3)n2)cc1", "activity change, negative = inhibition": "-15.3%"}
{"compound": "COc1ccc(CCN2C(=O)N(c3cccc(OC)c3)C(=O)C2CC(=O)Nc2ccccc2)cc1", "note": "(stereo unspecified)", "activity change, negative = inhibition": "-3.46%"}
{"compound": "O=[N+]([O-])c1ccc(C=Nc2ccc(Cl)cc2Cl)s1", "Potency": "2.13 µM (active)"}
{"compound": "COc1ccc(NC(=O)C2CCCN(S(=O)(=O)c3cccc4nonc34)C2)cc1Cl", "note": "(stereo unspecified)", "activity change, negative = inhibition": "2.63%"}
{"compound": "CSc1ccc(C2C(C(=O)Nc3ccccc3)=C(C)Nc3nc4ccccc4n32)cc1", "note": "(stereo unspecified)", "activity change, negative = inhibition": "-0.306%"}
{"compound": "CCCC(=O)Nc1ccc(NC(=O)c2sc3ccccc3c2Cl)cc1", "activity change, negative = inhibition": "-7.06%"}
{"compound": "Cc1[nH]c2ccccc2c1/C=N\\NC(=O)Cn1nnc(-c2ccccc2)n1", "activity change, negative = inhibition": "-1.23%"}
{"compound": "O=C(NCc1ccc(Cl)cc1)c1ccc2c(c1)nnn2C1CCCC1", "activity change, negative = inhibition": "-2.28%"}
{"compound": "Cc1cc(C)cc(NC(=O)CN2C(=O)c3ccccc3C2=O)c1", "activity change, negative = inhibition": "-1.43%"}
{"compound": "COc1ccc(CCNC(=O)c2c(C)nn(-c3ccccc3)c2Cl)cc1", "activity change, negative = inhibition": "0.672%"}
{"compound": "O=C(COC(=O)CNC(=O)C1CCCCC1)NCc1ccccc1", "activity change, negative = inhibition": "0.92%"}
{"compound": "O=C(c1ccccc1)N1CCN(c2ccc([N+](=O)[O-])c(NCc3ccco3)c2)CC1", "activity change, negative = inhibition": "0.947%"}
{"compound": "Cc1ccc(CN2CC(C(=O)N3CCN(S(=O)(=O)c4ccccc4)CC3)CC2=O)cc1", "note": "(stereo unspecified)", "activity change, negative = inhibition": "-0.636%"}
{"compound": "Cc1ccc(OCC(=O)Nc2ccc(-c3nc4ncccc4o3)cc2)cc1", "activity change, negative = inhibition": "-2.22% [at 2.3 µM]"}
{"compound": "O=C(c1cc2c(s1)CCC2)N1CCN(c2ccccc2)CC1", "activity change, negative = inhibition": "-9.22%"}
{"compound": "O=C(N/N=C/c1cccnc1)c1cc2ccccc2cc1O", "Potency": "5.36 µM (active)"}
{"compound": "O=C(c1ccc(F)cc1)n1cc(C(=S)N2CCOCC2)c2ccccc21", "activity change, negative = inhibition": "-16.4%"}
{"compound": "O=C(c1ccccc1F)N1CCC(c2nc3c(nnn3Cc3cccc(F)c3)c(=O)[nH]2)CC1", "activity change, negative = inhibition": "-15.3%"}
{"compound": "OC(CNCCc1ccc(Cl)cc1Cl)COc1ccccc1", "note": "(stereo unspecified)", "activity change, negative = inhibition": "5.25%"}
{"compound": "CCOc1ccc(/C=N\\NC(=O)c2c(C)nc3cc(C)ccn23)cc1", "activity change, negative = inhibition": "-1.47%"}
{"compound": "Cc1ccc(CSc2nc(-c3ccccc3)c(C#N)c(=O)[nH]2)cc1", "activity change, negative = inhibition": "-1.34%"}
{"compound": "COc1cc(NC(=O)c2cc(C3CC3)nc3c2c(C)nn3-c2ccccc2)cc(OC)c1", "activity change, negative = inhibition": "-10.6%"}
{"compound": "CCOc1cccc2c1OC1(CCCCC1)N1N=C(c3cccnc3)CC21", "note": "(stereo unspecified)", "Potency": "19 µM (active)"}
{"compound": "O=C(Nc1cccc(-c2nc3ccccc3[nH]2)c1)c1ccc(C(=O)Nc2cccc(-c3nc4ccccc4[nH]3)c2)cc1", "Potency": "12 µM (active)"}
{"compound": "CC(=O)c1cccc(NC(=O)[C@@H](NC(N)=O)C(C)C)c1", "activity change, negative = inhibition": "-1.72%"}
{"compound": "COC(=O)c1c(C)[nH]c(C(=O)NCCc2ccc(S(N)(=O)=O)cc2)c1C", "activity change, negative = inhibition": "-1.64%"}
{"compound": "CS(=O)(=O)Nc1cccc(C2=NN(S(=O)(=O)c3ccccc3)C(c3cccs3)C2)c1", "note": "(stereo unspecified)", "activity change, negative = inhibition": "2.05%"}
{"compound": "O=C(COC(=O)CNC(=O)c1ccco1)Nc1ccc(F)cc1", "activity change, negative = inhibition": "-0.0434%"}
{"compound": "CCc1ccc(CNC(=O)CCc2nc(-c3cccs3)no2)cc1", "activity change, negative = inhibition": "1.93%"}
